This is part of a sample that, as a whole, favours compounds with a hit. Of some 79,000 tested, about 15% had one in any assay. The source made the active and inactive calls. Rule as the data show it: active = growth inhibition above about 70%; inactive = the rest.
Tests used:
[1] = NCI Yeast Anticancer Drug Screen. Data for the rad52 strain (AID 147);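 also: 0% = growth of vehicle-treated control cultures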; settings: S. cerevisiae rad52 mutant growth inhibition, stronger effect = higher value
Outline: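 Growth of repair-deficient yeast cells was compared between compound-treated and vehicle-treated cultures to give percent inhibition.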

[2] = NCI Yeast Anticancer Drug Screen. Data for the wt1 strain (AID 149);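 also: 0% = growth of vehicle-treated wt1 cultures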; settings: S. cerevisiae wt1 strain (SPY 50644) growth inhibition, stronger effect = higher value
Outline: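 Growth inhibition read against vehicle controls after compound exposure of the wt1 yeast strain.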

[3] = NCI Yeast Anticancer Drug Screen. Data for the rad50EPP+ strain (AID 151);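 also: 0% = growth of vehicle-treated control cultures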; settings: S. cerevisiae rad50 mutant strain, stronger effect = higher value
Outline: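 Measured: growth inhibition of rad50EPP+ yeast. Reference: vehicle-treated controls. Screen uses strains with defined genetic alterations in DNA damage repair or cell cycle control.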

[4] = NCI Yeast Anticancer Drug Screen. Data for the mgt1 strain (AID 153); settings: S. cerevisiae mgt1 mutant growth inhibition, stronger effect = higher value
Outline: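 Compounds were applied to mgt1 mutant yeast, and growth was then compared against vehicle-treated control cultures to give percent inhibition.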

[5] = NCI Yeast Anticancer Drug Screen. Data for the rad50 strain (AID 155);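 also: 0% = growth of vehicle-only cultures of the same strain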; settings: S. cerevisiae rad50 strain growth inhibition, stronger effect = higher value
Outline: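 Readout: growth inhibition relative to vehicle-treated cultures. Compound exposure was carried out in a genetically defined yeast strain deficient in DNA damage repair.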

[6] = NCI Yeast Anticancer Drug Screen. Data for the mec2-1 strain (AID 157); settings: S. cerevisiae mec2-1 strain, stronger effect = higher value
Outline: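 Compounds were applied to mec2-1 yeast cells. Their growth was then compared with that of vehicle-treated cultures to give growth inhibition.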

[7] = NCI Yeast Anticancer Drug Screen. Data for the rad14 strain (AID 159);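 also: 0% = growth of vehicle-treated control cultures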; settings: S. cerevisiae rad14 strain growth inhibition, stronger effect = higher value
Outline: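 Growth inhibition vs vehicle controls; genetically altered yeast strain (DNA damage repair defect) treated with test compounds.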

[8] = at 5.0 µM (retest, dose inferred, filed as 0.5)
[9] = at 50.0 µM (retest, dose inferred, filed as 5.0)

Measured: growth inhibition

N#Cc1ccc(C2NN=CC23C(=O)c2ccccc2OC3c2ccccc2)cc1 (stereo unspecified)
active: [5]; at 50.0 µM 73.3% | [6]; [9] 85% | [6]; at 50.0 µM 77%
inactive: [1]; at 1.2 µM 2% | [1]; at 3.7 µM 5% | [1]; at 11.0 µM 4% | [1]; at 33.0 µM 3% | [1]; at 100.0 µM 5% | [2]; at 1.2 µM 0% | [2]; at 3.7 µM 0% | [2]; at 11.0 µM -1% | [2]; at 33.0 µM -2% | [2]; at 100.0 µM 2% | [3]; at 1.2 µM -2% | [3]; at 3.7 µM 0% | [3]; at 11.0 µM -1% | [3]; at 33.0 µM -3% | [3]; at 100.0 µM 3% | [4]; at 1.2 µM -4% | [4]; at 3.7 µM -2% | [4]; at 11.0 µM 5% | [4]; at 33.0 µM -3% | [4]; at 100.0 µM 2% | [5]; at 1.2 µM 2% | [5]; at 3.7 µM 4% | [5]; [8] 10% | [5]; at 11.0 µM -6% | [5]; at 33.0 µM 5% | [5]; [9] 66% | [5]; at 100.0 µM 3% | [6]; at 1.2 µM 2% | [6]; at 3.7 µM -2% | [6]; [8] -19% | [6]; at 11.0 µM -3% | [6]; at 33.0 µM -4% | [6]; at 100.0 µM 1% | [7]; at 1.2 µM 0% | [7]; at 3.7 µM 1% | [7]; at 11.0 µM 5% | [7]; at 33.0 µM 3% | [7]; at 100.0 µM 3%
